In PubChem BioAssay one finds composite z-score, composite Z-score and z-score data, which are given here for five molecules.

Assay [1] deals with Albumin (Bos taurus) (UniProt P02769). As to the kind of experiment: compounds binding labelled BSA control protein – biochemical, small-molecule microarray, Alexa647 label, 635/667 nm fluorescence, artefact control for SMM control protein annotation, profiling panel (AID 1118).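 Also: score merges 667 nm emission intensity and signal-to-noise per printed compound spot.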 As to conditions: BSA-A647 binding, fluorescence 635 nm, higher = more signal.
A short description of assay [2]: probe aXIP binding to arrayed compounds – biochemical, NeuroSMM set, 635/667 nm fluorescence, primary screen (AID 1119).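 Also: probe is the protein aXip251-270 applied at 1 µg/mL to compound-printed slides; binding of probe to printed compounds measured as 667 nm fluorescence plus signal to noise.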 As to conditions: small-molecule microarray, higher = more signal, called active from +8 up or from −8 down.
The nature of assay [3]: probe aNOTCH3 binding on compound microarray – biochemical, small-molecule microarray, 635/667 nm fluorescence, primary screen (AID 1120).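 Also: probe is a biotin-tagged antibody raised against NOTCH3 rather than NOTCH3 protein; score merges spot fluorescence near 667 nm with spot signal to noise.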 As to conditions: higher = more signal.
The nature of assay [4]: probe aNOTCH2 binding on compound microarray – biochemical, small-molecule microarray, 635/667 nm fluorescence, primary screen (AID 1121).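 Also: score merges feature fluorescence read at 667 nm with its signal to noise.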 The following applies: higher = more signal.
Assay [5] has as its target Carbonic anhydrase 2 (Homo sapiens) (UniProt P00918). As to the kind of experiment: compounds binding carbonic anhydrase 2 – biochemical, small-molecule microarray, Alexa647-labelled CAII, profiling panel (AID 1122). The following applies: CAII-A647 binding fluorescence, higher = more signal.
A short description of assay [6]: COS7 lysate on small-molecule microarray, probe aHis, 635 nm (AID 1123).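 Also: z-score combines 667nm fluorescence intensity with signal-to-noise per printed compound spot.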 The following applies: COS7 cell lysate, fluorescence, higher = more signal.
A short description of assay [7]: probe aLAP1 signal on lysate-treated microarray – cell lysate, small-molecule microarray, COS7 lysate, primary screen (AID 1124).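 Also: lysate comes from COS7 cells expressing LAP1 and is applied at 0.3 µg/mL; score merges spot fluorescence near 667 nm with signal-to-noise over triplicate slides.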 As to conditions: probe aLAP1, fluorescence, higher = more signal.
The subject of assay [8] is Sam68 (KHDRBS1). The experiment in a line: compounds binding KHDRBS1 protein – biochemical, small-molecule microarray, 635 nm fluorescence, primary screen (AID 1125).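 Also: score merges 667 nm channel intensity with signal to noise over triplicate slides.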 The following applies: higher = more signal.
Assay [9] concerns Chordin-like protein 2 (CHRDL2). The experiment in a line: compounds binding chordin-like 2 – biochemical, small-molecule microarray, 635 nm fluorescence, primary screen (AID 1126).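 Also: printed compound slides probed with Chrdl2 protein at 4 µg/mL for 1 h at 4 C; score merges 667 nm emission intensity with signal to noise over three replicate slides.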 As to conditions: fluorescence 635 nm, higher = more signal.
Assay [10] addresses Concanavalin-A (Canavalia ensiformis) (UniProt P02866). As to the kind of experiment: compounds binding concanavalin A lectin – biochemical, small-molecule microarray, Alexa647 label, 635 nm, artefact control for SMM control protein annotation, primary screen (AID 1127).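 Also: z combines 667 nm emission intensity with signal-to-noise across three replicate slides.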 As to conditions: ConA-A647 binding fluorescence, higher = more signal.
The nature of assay [11]: compounds binding Alexa647 anti-His antibody – biochemical, small-molecule microarray, 635 nm fluorescence, artefact control for SMM control protein annotation, primary screen (AID 1128).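 Also: score merges feature fluorescence with signal-to-noise for each printed compound spot.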 As to conditions: higher = more signal.
In assay [12] the test system is Human papillomavirus type 1a E7 protein (residues 1-88). The experiment in a line: HPV1a E7 small-molecule binders, primary screen, biochemical, small-molecule microarray, residues 1-88, 635 nm (AID 1129). The following applies: small-molecule microarray binding, fluorescence 635 nm; higher = more signal.
In assay [13] the target is Focal adhesion kinase 1 (Homo sapiens) (UniProt Q05397). The experiment in a line: PTK2 protein binding on printed compound slides – biochemical, small-molecule microarray, 635/667 nm fluorescence, BSA, DTT, primary screen (AID 1130).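 Also: composite of spot emission at 667 nm and signal to noise over triplicate slides.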 The following applies: 635 nm fluorescence, higher = more signal.
The test system of assay [14] is Fibrinogen (Alexa647-labelled). As to the kind of experiment: Alexa647-fibrinogen binding to printed small molecules – biochemical, small-molecule microarray, 635/667 nm fluorescence, artefact control for SMM control-protein annotation, profiling panel (AID 1131).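 Also: z-score merges 667 nm fluorescence with per-spot signal-to-noise over triplicate slides.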 As to conditions: fibrinogen-A647 binding fluorescence, higher = more signal.
Assay [15] addresses Follistatin (Homo sapiens) (UniProt P19883). The experiment in a line: FST protein binding to printed compounds – biochemical, small-molecule microarray, 635/667 nm fluorescence, primary screen (AID 1132). As to conditions: 635 nm fluorescence, higher = more signal.
Assay [16] concerns the target Fibroblast growth factor 2 (Homo sapiens) (UniProt P09038). The experiment in a line: basic fibroblast growth factor binding to printed compounds – biochemical, small-molecule microarray, 635/667 nm fluorescence, primary screen (AID 1133). As to conditions: FGF2, fluorescence 635/667, higher = more signal.
Assay [17] in a line: JC-1 mitochondrial potential readout, lung cancer cells – cell-based, A549, JC-1 fluorescence, basal, 24 h, 100 nL, profiling panel (AID 1138).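 Also: A549 lung adenocarcinoma cells under basal conditions with no added stimulus; test concentration not given here.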 As to conditions: higher = more signal.
The test system of assay [18] is Lefty1. As to the kind of experiment: Lefty1 protein binding to printed compounds – biochemical, small-molecule microarray, 635/667 nm fluorescence, primary screen (AID 1139). As to conditions: fluorescence 635/667, higher = more signal.
Assay [19] relates to wheat germ agglutinin (Triticum aestivum), Alexa647-labelled. The experiment in a line: Alexa647-WGA lectin binding to printed small molecules – biochemical, small-molecule microarray, 635/667 nm fluorescence, artefact control for SMM control-protein annotation, profiling panel (AID 1140).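 Also: score merges 667 nm feature emission with signal to noise over triplicate slides.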 The following applies: WGA-A647 binding, 635 nm fluorescence, higher = more signal.
Assay [20] concerns the target Luciferin 4-monooxygenase (Photinus pyralis) (UniProt P08659). As to the kind of experiment: inhibition of purified Photinus pyralis luciferase – biochemical, luminescence, purified enzyme, 2006 set, primary screen (AID 1141).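 Also: cell-free assay with purified firefly luciferase at 100 ng per well in PBS; test concentration not given here.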 The following applies: purified firefly luciferase, SteadyGlo luminescence, 30 min; higher = more signal, called active from +8 up or from −8 down.

Calls of active or inactive are those of the source.

Follistatin (Homo sapiens), sequence (P19883 whole entry, looked up): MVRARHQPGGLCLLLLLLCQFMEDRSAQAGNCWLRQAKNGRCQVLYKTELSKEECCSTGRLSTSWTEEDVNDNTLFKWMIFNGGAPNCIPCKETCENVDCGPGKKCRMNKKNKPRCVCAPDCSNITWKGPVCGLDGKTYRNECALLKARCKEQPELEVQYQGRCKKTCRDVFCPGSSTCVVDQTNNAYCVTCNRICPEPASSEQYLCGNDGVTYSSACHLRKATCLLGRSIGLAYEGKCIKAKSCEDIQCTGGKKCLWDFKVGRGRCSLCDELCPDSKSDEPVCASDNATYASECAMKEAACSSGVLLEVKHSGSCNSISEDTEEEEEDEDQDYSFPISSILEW
Luciferin 4-monooxygenase (Photinus pyralis), sequence (P08659 whole entry, looked up): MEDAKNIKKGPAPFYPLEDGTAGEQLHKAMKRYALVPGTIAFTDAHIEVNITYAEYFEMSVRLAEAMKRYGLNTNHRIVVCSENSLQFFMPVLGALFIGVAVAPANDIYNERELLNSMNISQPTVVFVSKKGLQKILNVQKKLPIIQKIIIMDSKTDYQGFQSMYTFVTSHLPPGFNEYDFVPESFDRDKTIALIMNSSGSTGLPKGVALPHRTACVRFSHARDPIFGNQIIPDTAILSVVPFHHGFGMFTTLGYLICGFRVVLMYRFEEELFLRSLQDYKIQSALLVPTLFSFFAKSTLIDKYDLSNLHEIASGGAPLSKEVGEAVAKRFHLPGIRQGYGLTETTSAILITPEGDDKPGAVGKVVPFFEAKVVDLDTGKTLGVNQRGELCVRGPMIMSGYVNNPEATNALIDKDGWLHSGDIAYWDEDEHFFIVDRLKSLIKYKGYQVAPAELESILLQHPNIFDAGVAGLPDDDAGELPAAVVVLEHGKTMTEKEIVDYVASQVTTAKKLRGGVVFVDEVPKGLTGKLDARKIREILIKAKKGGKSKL
Albumin (Bos taurus), sequence (P02769 whole entry, looked up): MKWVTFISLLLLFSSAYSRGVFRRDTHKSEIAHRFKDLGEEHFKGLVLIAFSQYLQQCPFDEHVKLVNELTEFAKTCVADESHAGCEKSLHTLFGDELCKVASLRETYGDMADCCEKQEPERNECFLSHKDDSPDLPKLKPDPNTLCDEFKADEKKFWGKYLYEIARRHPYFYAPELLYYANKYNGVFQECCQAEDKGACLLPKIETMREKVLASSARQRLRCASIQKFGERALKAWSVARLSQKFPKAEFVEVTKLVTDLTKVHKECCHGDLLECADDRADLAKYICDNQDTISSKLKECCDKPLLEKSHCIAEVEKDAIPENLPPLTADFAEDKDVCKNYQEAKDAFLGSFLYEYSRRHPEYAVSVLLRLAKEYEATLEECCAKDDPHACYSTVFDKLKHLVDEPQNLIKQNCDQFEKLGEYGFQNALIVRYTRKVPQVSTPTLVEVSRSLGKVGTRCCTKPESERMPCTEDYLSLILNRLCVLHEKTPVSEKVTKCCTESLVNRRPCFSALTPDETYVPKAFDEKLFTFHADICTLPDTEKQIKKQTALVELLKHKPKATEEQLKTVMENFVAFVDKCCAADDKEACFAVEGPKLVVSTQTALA
Concanavalin-A (Canavalia ensiformis), sequence (P02866 whole entry, looked up): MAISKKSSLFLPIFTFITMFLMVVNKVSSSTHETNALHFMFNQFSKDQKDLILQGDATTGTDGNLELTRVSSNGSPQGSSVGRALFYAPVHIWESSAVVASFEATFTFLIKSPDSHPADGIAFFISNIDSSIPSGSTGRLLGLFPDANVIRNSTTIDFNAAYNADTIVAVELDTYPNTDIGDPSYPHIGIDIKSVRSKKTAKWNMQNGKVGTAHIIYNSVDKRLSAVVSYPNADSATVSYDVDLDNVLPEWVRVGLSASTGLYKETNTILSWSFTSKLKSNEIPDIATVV
Fibroblast growth factor 2 (Homo sapiens), sequence (P09038 whole entry, looked up): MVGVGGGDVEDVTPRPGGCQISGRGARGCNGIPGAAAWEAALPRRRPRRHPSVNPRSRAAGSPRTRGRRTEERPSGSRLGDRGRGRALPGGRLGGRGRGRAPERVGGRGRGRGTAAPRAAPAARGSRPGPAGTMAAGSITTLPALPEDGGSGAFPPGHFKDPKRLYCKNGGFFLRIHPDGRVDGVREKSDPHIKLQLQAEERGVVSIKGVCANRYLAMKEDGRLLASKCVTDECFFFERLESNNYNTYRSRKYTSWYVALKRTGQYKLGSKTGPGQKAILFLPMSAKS
Focal adhesion kinase 1 (Homo sapiens), sequence (Q05397 whole entry, looked up): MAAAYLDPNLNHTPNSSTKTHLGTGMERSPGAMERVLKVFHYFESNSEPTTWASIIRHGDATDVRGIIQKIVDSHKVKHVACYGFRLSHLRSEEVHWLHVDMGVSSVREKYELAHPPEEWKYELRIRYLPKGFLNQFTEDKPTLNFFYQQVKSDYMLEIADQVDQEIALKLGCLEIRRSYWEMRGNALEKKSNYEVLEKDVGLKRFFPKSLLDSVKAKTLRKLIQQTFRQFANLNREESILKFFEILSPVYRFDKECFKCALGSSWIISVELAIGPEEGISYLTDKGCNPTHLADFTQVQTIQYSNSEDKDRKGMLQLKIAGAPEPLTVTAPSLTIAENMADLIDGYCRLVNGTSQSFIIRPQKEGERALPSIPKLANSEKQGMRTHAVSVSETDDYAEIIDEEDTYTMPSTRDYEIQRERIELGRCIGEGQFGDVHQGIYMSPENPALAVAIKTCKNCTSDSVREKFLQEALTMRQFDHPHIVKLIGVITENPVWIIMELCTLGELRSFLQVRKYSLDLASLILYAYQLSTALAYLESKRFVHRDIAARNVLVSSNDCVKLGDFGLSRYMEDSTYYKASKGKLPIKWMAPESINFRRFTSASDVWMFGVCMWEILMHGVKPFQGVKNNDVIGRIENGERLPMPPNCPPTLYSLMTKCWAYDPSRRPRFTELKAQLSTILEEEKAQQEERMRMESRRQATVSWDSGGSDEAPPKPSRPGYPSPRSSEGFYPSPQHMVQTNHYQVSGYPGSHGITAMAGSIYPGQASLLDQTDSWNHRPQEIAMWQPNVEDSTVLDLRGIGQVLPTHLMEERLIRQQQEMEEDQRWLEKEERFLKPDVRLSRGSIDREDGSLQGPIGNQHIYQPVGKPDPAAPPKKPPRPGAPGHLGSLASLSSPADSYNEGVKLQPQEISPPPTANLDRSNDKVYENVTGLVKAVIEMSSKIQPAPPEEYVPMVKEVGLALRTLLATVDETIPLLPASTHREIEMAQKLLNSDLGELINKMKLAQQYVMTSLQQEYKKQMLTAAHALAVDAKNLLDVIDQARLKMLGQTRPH

Turning to `CN(C)CCCNC(=O)[C@@H]1c2ccccc2C(=O)N(Cc2cc(F)cc(C(F)(F)F)c2)[C@H]1c1ccc(CO)cc1`, the composite z-score in assay [1] was 0.277; in assay [3], -0.0976; in assay [4] it was -0.114; in [5], 0.783; in assay [6], 0.969; in [7], 0.578. The composite z-score in [8] is 0.946; in assay [9], 1.08; in assay [10] it was 0.21; in assay [11], 0.77; in assay [12] it was 1.07; in assay [13], -0.0288. Also, the composite z-score in assay [14] is 0.216; in [15], 1.28; in assay [16], 0.309; in [18], -0.271; in [19], 0.039. In addition, the composite Z-score in assay [2] was 0.451 (inactive). Also, the z-score was -0.00183 in assay [17] and 0.0764 (inactive) in assay [20].
As for `CC(C)(C)OC(=O)CC[C@]1(C(N)=O)COC(c2ccc(OCCCO)cc2)=N1`, the composite z-score came to 0.617 in [1]; 0.324 in [3]; 0.357 in [4]; 0.983 in [5]; 2.97 in assay [6]; 1.44 in [7]. For the same molecule, the composite z-score was 1.21 in assay [8]; 0.0555 in assay [9]; -0.207 in assay [10]; 1.3 in [11]; 0.804 in assay [12]; -0.0765 in [13]. Moreover, the composite z-score is 0.29 in assay [14]; 1.1 in assay [15]; 1.13 in [16]; -1.08 in assay [18]; 0.43 in assay [19]. The composite Z-score in assay [2] was 1.43 (inactive). The z-score in [17] was -0.437; in [20], -0.0436 (inactive).
For `C[C@@H](c1ccccc1)N1C(=O)[C@H]2[C@H]3[C@H](O)[C@H](O)CC(=NOC[C@@H](O)COCc4ccco4)[C@@H]3CC[C@H]2C1=O`, the composite z-score in [1] was 0.819; in assay [3], -0.161; in [4] it was -0.185; in assay [5], 0.279; in assay [6], -0.359; in [7] it was -0.254. The composite z-score is -0.779 in [8]; -0.727 in assay [9]; -1.07 in [10]; -0.623 in assay [11]; -0.604 in assay [12]; 0.126 in assay [13]. Besides, the composite z-score in [14] is 0.448; in assay [15], -0.761; in [16], -0.728; in [18], -0.809; in assay [19] it was 0.112. Besides, in assay [2], the composite Z-score was 0.528 (inactive). Further, the results for the z-score in assay [17] and in assay [20] were -0.62 and 0.558 (inactive), respectively.
For `Cc1cc2c(nc1C)CCCN2CC(C)ON=C1[C@H]2CCn3c(=O)n(-c4ccccc4)c(=O)n3[C@H]2[C@H](O)[C@@H]2O[C@H]12` (stereo not given in full), the composite z-score in assay [1] is 0.243; in [3], 0.173; in [4], -0.0535; in assay [5], 0.171; in assay [6], 0.198; in assay [7] it was 0.136. Besides, the composite z-score was 1.24 in assay [8]; 0.647 in assay [9]; 0.367 in assay [10]; -0.674 in assay [11]; 0.304 in assay [12]; 0.515 in assay [13]. Further, the composite z-score in assay [14] came to 0.342; in assay [15], 0.687; in assay [16] it was 0.56; in [18], 0.703; in assay [19], 0.075. Also, the composite Z-score in assay [2] was 0.506 (inactive). In addition, the z-score is -0.562 in assay [17] and 0.424 (inactive) in assay [20].
With `C#C[C@@H]1Oc2ccccc2S(=O)(=O)N2CCC[C@H]12`, the composite z-score is -0.13 in assay [1]; -0.063 in assay [3]; -0.185 in [4]; 0.256 in assay [5]; -1.2 in [6]; -0.34 in [7]. In addition, the composite z-score was -1.29 in assay [8]; 0.424 in assay [9]; -0.512 in assay [10]; 0.104 in assay [11]; -0.283 in [12]; 0.193 in assay [13]. Moreover, the composite z-score in [14] was -0.635; in assay [15], 0.562; in assay [16], 0.155; in assay [18], 0.0495; in assay [19], -0.249. In [2], the composite Z-score is 0.235 (inactive). Moreover, the z-score is -0.273 in assay [17] and -0.0351 (inactive) in [20].
